This passage reports binding signal results from article PMC11006913.

What all share (assay): PBM; 200 nM protein, PBS
Common to all, as to settings: dsDNA, one strand shown

One assay addresses T1, VENTX (Homo sapiens, UniProt O95231 78-163).
T1 sequence: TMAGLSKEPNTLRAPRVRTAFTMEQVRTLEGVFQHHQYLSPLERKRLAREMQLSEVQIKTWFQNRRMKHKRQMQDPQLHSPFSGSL

For assay [1], the target named is HOXC9 (Homo sapiens, UniProt P31274 178-260, K195R).
In assay [2] the target is HOXC9 (Homo sapiens, UniProt P31274 178-260).
In assay [3] the target is HOXC9 (Homo sapiens, UniProt P31274 178-260, R193K).
Assay [4] addresses HOXC9 (Homo sapiens, UniProt P31274 178-260, R222W).

Chain of HOXC9 (Homo sapiens, UniProt P31274 178-260, R193K) (P31274 178-260 R193K): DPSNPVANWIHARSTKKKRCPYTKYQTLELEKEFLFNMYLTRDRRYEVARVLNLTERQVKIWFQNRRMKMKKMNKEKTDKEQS
Chain of HOXC9 (Homo sapiens, UniProt P31274 178-260, K195R) (P31274 178-260 K195R): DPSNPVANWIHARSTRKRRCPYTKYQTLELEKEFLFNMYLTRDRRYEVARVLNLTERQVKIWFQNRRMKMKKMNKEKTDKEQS
Chain of HOXC9 (Homo sapiens, UniProt P31274 178-260) (P31274 178-260): as the sequence (P31274 178-260 R193K) above, with K16R counted along it
Chain of HOXC9 (Homo sapiens, UniProt P31274 178-260, R222W) (P31274 178-260 R222W): as the sequence (P31274 178-260 R193K) above, with K16R, R45W counted along it

On to CGATAACC, for which the binding signal in the assay with VENTX was 9.81 upbm affinity estimate (log intensity, higher = more binding, comparable within an allelic series).
Consider TTATGCAA, for which, in the assay with VENTX, the binding signal was 9.95 upbm affinity estimate (log intensity, higher = more binding, comparable within an allelic series).
On the same count and under the same terms, as for ATCACCAT, the figure is 10.3 upbm affinity estimate (log intensity, higher = more binding, comparable within an allelic series).
Take CCTGCACC: the binding signal was 9.28 upbm affinity estimate (log intensity, higher = more binding, comparable within an allelic series) in the assay with HOXC9 [1]; 9.29 upbm affinity estimate (log intensity, higher = more binding, comparable within an allelic series) with HOXC9 [2]; 9.3 upbm affinity estimate (log intensity, higher = more binding, comparable within an allelic series) with HOXC9 [3]; 9.7 upbm affinity estimate (log intensity, higher = more binding, comparable within an allelic series) in the assay with HOXC9 [4].
Turning to ACGCCATA, the binding signal was 11 upbm affinity estimate (log intensity, higher = more binding, comparable within an allelic series) with HOXC9 [1]; 10.9 upbm affinity estimate (log intensity, higher = more binding, comparable within an allelic series) with HOXC9 [2]; 11 upbm affinity estimate (log intensity, higher = more binding, comparable within an allelic series) in the assay with HOXC9 [3]; 10.2 upbm affinity estimate (log intensity, higher = more binding, comparable within an allelic series) with HOXC9 [4].
On to CGCGTTTA, for which the binding signal in the assay with VENTX is 10.2 upbm affinity estimate (log intensity, higher = more binding, comparable within an allelic series).
